Measurements reported in PubChem BioAssay (Tox21).
Results filed as inconclusive are left out. Entries that show only a call come without a potency. Activity calls are given as the source filed them. The call rests on the fitted dose curve; in most records, active means well fitted curve in the direction sought with a large enough effect in the repeat runs; inconclusive means weak or mixed curves; inactive means no such curve, though single readings can be large; an effect the other way counts as inactive or inconclusive.

What was measured:
[1] = qHTS assay to identify small molecule agonists of the RXR signaling pathway - cell viability counter screen (AID 1159529); conditions: RXR-alpha-bla HEK293T viability, CellTiter-Glo, 16 h; series mostly up to 76.8 µM; further: nearly all actives have a fitted effect of over 50% in size; further: potency means the concentration at half of the fitted maximal effect
Outline: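 HEK 293T RXRa-bla cells, 2% CS-FBS; 5 h settle; cpd 16 h 37 C, 5% CO2; CellTiter-Glo 30 min RT, luminescence. Tetraoctyl ammonium bromide as positive control.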

[2] = qHTS assay to identify small molecule antagonists of the retinoic acid receptor (RAR) signaling pathway (AID 1159552; further: nearly all actives have a fitted effect of over 50% in size; further: potency means the concentration at half of the fitted maximal effect); conditions: C3RL4 RARE luciferase reporter, retinol-stimulated, 6 h; series mostly up to 92.4 µM
Outline: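 Cells of the C3RL4 line were seeded, incubated overnight, then dosed with compounds in DMSO followed immediately by retinol (1 uM final). Six hours later luciferase detection reagent went in; signal was measured after 30 min at RT.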

[3] = qHTS assay to identify small molecule agonists of the retinoic acid receptor (RAR) signaling pathway (AID 1159553); conditions: C3RL4 RARE luciferase reporter, agonist, 6 h; series mostly up to 73.3 µM; further: potency means the concentration at half of the fitted maximal effect
Outline: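 Agonist activity was scored in C3RL4 cells bearing a retinoic acid response element luciferase construct. Cells were treated with compounds for 6 hr at 37 C, and luciferase signal was measured as luminescence.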

[4] = qHTS assay to identify small molecule antagonists of the estrogen related receptor (ERR) signaling pathway from Tox21 library - cell viability counter screen (AID 1224834); conditions: ERR reporter cells viability, CellTiter-Fluor, 17.5 h; series mostly up to 92.4 µM; further: nearly all actives have a fitted effect of over 30% in size; further: potency means the concentration at half of the fitted maximal effect
Outline: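 Cytotoxicity of test substances is gauged in the same ERR cells used for the antagonist screen, after 17.5 h of compound treatment at 37 C, by CellTiter-Fluor fluorescence measured after 30 min.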

[5] = qHTS assay to identify small molecule antagonists of the retinoid acid receptor (RAR) signaling pathway - cell viability counter screen (AID 1159551); conditions: C3RL4 cells viability, ATP luminescence (CellTiter-Glo), 6 h; series mostly up to 92.4 µM; further: nearly all actives have a fitted effect of over 35% in size
Outline: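 Cytotoxicity counter screen in C3RL4 cells: 6 h compound exposure with 1 uM retinol (final), viability from cellular ATP by luminescence.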

[6] = qHTS assay to identify small molecule antagonists of the estrogen related receptor signaling pathway with the pleiotropic PPARgamma coactivator (PGC) cell viability counter screen (AID 1224822;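 further: viability read after 17.5 h compound exposure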); conditions: ERR/PGC reporter cell line viability counter screen; series mostly up to 46.1 µM
Outline: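 Seed PGC/ERR cells (2,000/well); incubate 6 h at 37 C/5% CO2; pin-transfer compounds in DMSO; incubate 17.5 h at 37 C; add CellTiter-Fluor; after 30 min read fluorescence.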

Row | Structure (SMILES) | Potency [1] | Potency [2] | Potency [3] | Potency [4] | Potency [5] | outcome [6]
1 | CCC(C)(C)C(=O)O | inactive | inactive | inactive | inactive | – | –
2 | O=C(C(=O)c1ccco1)c1ccco1 | inactive | – | – | inactive | inactive | –
3 | CC(C)(C)C(O)/C=C/c1ccc2c(c1)OCO2 (stereo not given) | inactive | inactive | 29.8 µM (active) | – | – | –
4 | CC(CO)(CO)C(=O)O | inactive | – | – | inactive | inactive | –
5 | Cc1ccc(NC(=O)N(C)C)cc1NC(=O)N(C)C | inactive | inactive | inactive | inactive | – | –
6 | CC(=O)C(=O)CC(C)C | inactive | – | – | inactive | inactive | –
7 | Cc1cc(CCCOc2c(C)cc(-c3noc(C(F)(F)F)n3)cc2C)on1 | inactive | inactive | inactive | inactive | – | –
8 | CCOCCC(=O)OCC | inactive | inactive | inactive | inactive | – | –
9 | CC(=O)OCC(=O)[C@@]1(OC(C)=O)[C@@H](C)C[C@H]2[C@@H]3C[C@H](F)C4=CC(=O)C=C[C@]4(C)[C@@]3(F)[C@@H](O)C[C@@]21C | inactive | inactive | – | inactive | – | –
10 | NC(=O)c1ccccc1[N+](=O)[O-] | inactive | inactive | inactive | – | – | –
11 | CC[C@@H](CO)NCCN[C@@H](CC)CO | inactive | inactive | inactive | inactive | – | –
12 | CC(=O)Oc1cccc(O)c1 | inactive | – | – | inactive | inactive | –
13 | Cc1ccc2nc(N)[nH]c(=O)c2c1Sc1ccncc1 | inactive | – | – | inactive | inactive | –
14 | CCCCCCC(O)CCOC(C)=O (stereo not given) | inactive | – | – | inactive | inactive | –
15 | CC1=C2[C@@H]([C@H](C)CC[C@H]2/C=C(\C)C(=O)O)[C@H](O)C1 | inactive | – | – | inactive | inactive | –
16 | CC(C)c1ccc(C(=O)N=C(N)N)cc1S(C)(=O)=O | inactive | inactive | inactive | inactive | – | –
17 | O=C(O)c1cc(Cl)cc(Cl)c1O | inactive | – | – | inactive | inactive | –
18 | c1ccc(CNc2ncnc3c2ncn3C2CCCCO2)cc1 (stereo not given) | inactive | inactive | 4.33 µM (active) | – | – | –
19 | CNS(=O)(=O)c1cc(C(=O)N2CCC(CCN3C4CCC3CC(n3c(C)nc5ccccc53)C4)(c3cccc(F)c3)CC2)c(Cl)cc1F (stereo not given) | 6.16 µM (active) | – | – | 13.7 µM (active) | inactive | –
20 | CCN(Cc1cccc(S(=O)(=O)O)c1)c1ccc(C(=C2C=CC(=[N+](CC)Cc3cccc(S(=O)(=O)O)c3)C=C2)c2ccccc2S(=O)(=O)[O-])cc1 | inactive | 13.7 µM (active) | – | 30.7 µM (active) | – | –

Row | Structure (SMILES) | Potency [1] | Potency [2] | Potency [3] | Potency [4] | Potency [5] | outcome [6]
21 | COC(C)(C)OC | inactive | – | – | inactive | inactive | –
22 | c1ccc(CCCc2ccncc2)cc1 | inactive | inactive | 68.6 µM (active) | inactive | – | –
23 | O=C(NC(Cc1cc(=O)[nH]c2ccccc12)C(=O)O)c1ccc(Cl)cc1 (stereo not given) | inactive | inactive | inactive | – | – | –
24 | C=CC(=O)NC(C)C | inactive | – | – | inactive | inactive | –
25 | Cc1ccc2c(c1)CCCN2 | inactive | inactive | inactive | inactive | – | –
26 | CCC1CCC(CCC(=O)O)C1 (stereo not given) | inactive | inactive | inactive | inactive | – | –
27 | CCCCC(CC)COS(=O)(=O)O (stereo not given) | inactive | inactive | inactive | inactive | – | –
28 | CC(C)(C)NCC(O)COc1cccc2c1C[C@H](O)[C@H](O)C2 (stereo not given in full) | inactive | inactive | inactive | inactive | – | –
29 | CC(C)C(O)C(C)(C)CO (stereo not given) | inactive | 5.01 µM (active) | inactive | 0.631 µM (active) | – | –
30 | CC(C)(C)C1(CCc2ccc(Cl)cc2)CO1 (stereo not given) | inactive | – | – | inactive | inactive | –
31 | ClC1=C(Cl)C1(Cl)Cl | inactive | – | – | inactive | inactive | –
32 | O[C@@H](CNC[C@H](O)[C@H]1CCc2cc(F)ccc2O1)[C@@H]1CCc2cc(F)ccc2O1 | 19 µM (active) | 29.8 µM (active) | – | 29.8 µM (active) | – | –
33 | COc1ccc(-c2cc(C(F)F)nn2-c2ccc(S(N)(=O)=O)cc2)cc1F | inactive | – | inactive | – | – | –
34 | Nc1cccc2c(N)cccc12 | – | inactive | 19.3 µM (active) | – | inactive | inactive
35 | CC1CCCO1 (stereo not given) | inactive | – | – | inactive | – | –
36 | COc1cc(NCc2ccc3nc(N)nc(N)c3c2C)cc(OC)c1OC | – | – | inactive | – | inactive | –
37 | CCCc1nc2c(C)cc(-c3nc4ccccc4n3C)cc2n1Cc1ccc(-c2ccccc2C(=O)O)cc1 | – | inactive | inactive | – | inactive | –
38 | CCCOC(=O)c1c(Cl)c(Cl)c(Cl)c(Cl)c1C(=O)OCCC | – | inactive | inactive | inactive | inactive | –
39 | COc1ccc(-n2nc(C(F)F)cc2-c2ccc(S(C)=O)cc2)cc1 (stereo not given) | inactive | – | inactive | – | – | –
40 | CC(=O)C(C)=O | inactive | – | – | inactive | – | inactive
